The list is not random: actives were taken first. Their share in the collection is about 1.8%.
VDR inhibitor – blocks the human vitamin D receptor | P11473 | VDR-SRC2-3 peptide fluorescence polarization, 2 h | Potency, µM, inactives show max response, negative = inhibition, actives largely listed as inhibitors | hit rate 0.93% among 400,000 | AID 504847; also: potency is read from the fitted curve at half-maximal effect; % is scaled to controls: 0 for no effect and ±100 for the full control effect
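Reagent solutions, kept cold and dark, are dispensed first; compounds are then pinned in at 23 nl, plates briefly spun, and incubated 2 h at ambient temperature. Inhibition of VDR–SRC2-3 peptide binding is read by fluorescence polarization.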
TrxR1 substrate – is turned over as a substrate by rat TrxR1 | Potency, µM (series often up to 114 µM), without a hit: top-dose activity change, negative = substrate turnover | hit rate 0.01% among 390,000 | O89049 | purified TrxR1 substrate turnover, NADPH consumption readout | AID 588456; also: potency is read from the fitted curve at half-maximal effect; % is scaled to controls: 0 for no effect and ±100 for the full control effect; nearly all actives have a fitted effect of over 50% in size
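Rat TrxR1, dispensed at 90 nM, was prereduced with 400 uM NADPH (final) for 5 min at ~22 deg C, then incubated with compound 15 min before 400 uM selenite. A first-read NADPH fluorescence drop versus no-compound background flagged substrates.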
Vif-APOBEC3G blk – Vif-A3G binding inhibition; HeLa A3G-eYFP + Vif (tagged APOBEC3G with the HIV-1 protein that degrades it), YFP fluorescence, overnight; AID 602310; Potency, µM (highest dose often 46.1 µM), without a hit: top-dose activity, negative = active, most hits filed as inhibitors; hit rate 0.076% among 410,000; Q9HC16; also: potency is read from the fitted curve at half-maximal effect; % is scaled to controls: 0 for no effect and ±100 for the full control effect; nearly all actives have a fitted effect of over 60% in size
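Read-out is eYFP fluorescence (Ex 488/Em 500-530) from Vif-expressing HeLa A3G-eYFP cells; more signal means A3G escaped Vif-mediated degradation. Cells plated overnight, compound pinned in, incubated overnight at 37 deg C.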
TrxR1 inh-1 – rat TrxR1 inhibition | O89049 | recombinant rTrxR1, NADPH fluorescence consumption, selenite substrate | Potency, µM (titrated, usually from 114 µM), for the others: top-dose activity change, negative = inhibition, usual class: inhibitors | hit rate 1% among 390,000; also: potency is read from the fitted curve at half-maximal effect; % is scaled to controls: 0 for no effect and ±100 for the full control effect; nearly all actives have a fitted effect of over 65% in size
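Rat TrxR1 (90 nM in the dispensed reagent) was pre-reduced with 400 uM NADPH for 5 min at room temperature, then incubated with compound for 15 min. After 400 uM selenite was added, NADPH fluorescence (Ex 340/Em 450 nm) was followed for 8 min.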
Vif-A3F inh – Vif-A3F binding inhibition; HeLa A3F-eYFP + Vif (tagged APOBEC3F with the HIV-1 protein that degrades it), YFP fluorescence increase; Potency, µM (series often up to 46.1 µM), without a hit: top-dose activity, negative = active; hit rate 0.2% among 390,000; also: potency is read from the fitted curve at half-maximal effect; % of control where 0% means no effect; nearly all actives have a fitted effect of over 65% in size
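HeLa cells stably expressing A3F-eYFP plus Vif, plated and incubated overnight at 37 deg C, then exposed to compounds overnight at 37 deg C. Blocked degradation read as raised yellow fluorescence (Ex 488/Em 500-530).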
VDR inh confirm – confirmation of human vitamin D receptor inhibitors | shares compounds with VDR inhibitor | VDR-coactivator inhibition assay, qHTS confirmation | Potency, µM, actives largely listed as inhibitors | hit rate 89% among 840; also: potency is read from the fitted curve at half-maximal effect
VDR FP – VDR (human) coactivator binding inhibition, fluorescein polarization; Potency, µM (series often up to 57.1 µM), for the others: top-dose activity change, negative = inhibition, actives largely listed as inhibitors; VDR-coactivator binding, fluorescein fluorescence polarization; hit rate 48% among 840; AID 602200; shares compounds with VDR inhibitor; also: potency is read from the fitted curve at half-maximal effect
VDR bla – VDR (human) inhibition, cell-based beta-lactamase validation; Potency, µM (doses to about 46.1 µM), without a hit: at the highest dose activity change, negative = inhibition, hits mostly inhibitors; shares compounds with VDR inhibitor; VDR beta-lactamase reporter cells, FRET ratio; cells co-treated with VDR agonist LG190178; hit rate 23% among 840; also: potency is read from the fitted curve at half-maximal effect; % is scaled to controls: 0 for no effect and ±100 for the full control effect
VDR viability – counter-screen for vitamin D receptor inhibitors: cytotoxicity. cytotoxicity counter-screen, cell viability, qHTS. hit rate 18% among 840. Potency, µM (top dose mostly 48.3 µM), without a hit: at the highest dose activity change, negative = cytotoxicity, usual class: cytotoxic. shares compounds with VDR inhibitor. AID 602204;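 also: potency is read from the fitted curve at half-maximal effect; plate controls were DMSO for no effect and high-concentration cycloheximide for full effect; nearly all actives have a fitted effect of over 75% in size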
TRb-SRC2 inh – disrupts human TRb binding to SRC2 peptide in AlphaScreen; Potency, µM; shares compounds with TrxR1 inh-1; AlphaScreen TRb LBD-SRC2 peptide binding, luminescence; hit rate 50% among 30; calls by dose curve
HepG2 tox – HepG2 cytotoxicity, 72 h ATP readout; Potency, µM; HepG2 viability, ATP luminescence (CellTiter-Glo), 72 h; hit rate 50% among 40; shares compounds with TrxR1 inh-1; calls by dose curve
AR SRC2 FP – AR-SRC2 (human) interaction inhibition, selectivity | AR-LBD Tx-SRC2-3 fluorescence polarization, 3 h | calls only | shares compounds with TrxR1 inh-1 | 25 tested, under 10 active; call rule not given here
PPARg-DRIP2 inh – disrupts human PPARgamma binding to DRIP-2 peptide | shares compounds with TrxR1 inh-1 | PPARg LBD / Texas Red DRIP-2 peptide, fluorescence polarization, 3 h | Potency, µM | 25 tested, under 10 active; calls by dose curve
VDR SRC2 FP – selectivity of TRb-SRC2 inhibitors: human vitamin D receptor-SRC2 inhibition; shares compounds with TrxR1 inh-1; VDR LBD/SRC2-3 peptide, fluorescence polarization, 3 h; Potency, µM; 25 tested, under 10 active; AID 2455; calls by dose curve
TRb-SRC2 FP Fluo – TRb-SRC2 (human) inhibition, fluorescein FP confirmation; shares compounds with TrxR1 inh-1; TRb LBD / fluorescein-SRC2 peptide, fluorescence polarization; Potency, µM; 20 tested, under 10 active; call rule not given here
GR inh – inhibits human glutathione reductase in TrxR1 counterassay. shares compounds with TrxR1 inh-1. purified GR, DTNB reduction absorbance 405 nm kinetic. activity change, negative = inhibition, % at 57.1 µM. 55 tested, under 10 active. AID 652020
Target sequence (P00390 whole entry, looked up): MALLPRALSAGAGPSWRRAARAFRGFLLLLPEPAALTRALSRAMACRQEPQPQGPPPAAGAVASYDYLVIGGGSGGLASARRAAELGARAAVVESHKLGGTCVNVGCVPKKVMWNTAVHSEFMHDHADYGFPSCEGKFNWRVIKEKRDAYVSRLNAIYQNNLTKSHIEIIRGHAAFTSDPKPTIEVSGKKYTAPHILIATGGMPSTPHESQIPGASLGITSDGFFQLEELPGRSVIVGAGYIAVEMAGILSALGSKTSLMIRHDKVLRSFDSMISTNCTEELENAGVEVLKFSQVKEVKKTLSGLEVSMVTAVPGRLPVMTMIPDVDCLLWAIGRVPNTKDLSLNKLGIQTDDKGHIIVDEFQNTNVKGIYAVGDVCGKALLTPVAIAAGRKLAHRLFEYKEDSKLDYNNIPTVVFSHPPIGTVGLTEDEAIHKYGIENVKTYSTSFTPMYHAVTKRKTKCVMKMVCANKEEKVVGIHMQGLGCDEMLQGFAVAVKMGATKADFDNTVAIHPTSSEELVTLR
TrxR1 inh-2 – validation of rat thioredoxin reductase 1 inhibitors; shares compounds with TrxR1 inh-1; recombinant TrxR1, NADPH fluorescence consumption, selenite substrate; Potency, µM, usual class: inhibitors; hit rate 50% among 55; AID 652023
TrxR1 insulin – inhibits TrxR1-driven insulin reduction. shares compounds with TrxR1 inh-1. hit rate 20% among 55. TrxR1 Trx-coupled insulin reduction, NADPH absorbance 340 nm. Potency, µM. AID 652037;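 active = compounds with a measured potency under 100 micromolar; inconclusive = filed, but no rule given; inactive = potency at or above that, or unmeasurable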
TrxR1 inh-3 – inhibitors of rat thioredoxin reductase 1, DTNB reduction; shares compounds with TrxR1 inh-1; purified TrxR1, DTNB reduction, A412; Potency, µM; hit rate 90% among 55;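 active = a half-inhibiting concentration could be measured and was below 100 µM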
* = called active by the depositor; i = inactive; ? = inconclusive; . = not tested or not shown; [ ] = dose if it differs, or a comment. Unless noted, calls follow the shape of the dose curve; as a rule, active = well fitted curve in the direction sought with a large enough effect; inconclusive = small, poorly fitted or top-dose-only effect, or another doubt; inactive = no such curve, though single readings can be large; an effect the other way counts as inactive or inconclusive.

SMILES	VDR inhibitor	TrxR1 substrate	Vif-APOBEC3G blk	TrxR1 inh-1	Vif-A3F inh	HepG2 tox	GR inh	TrxR1 inh-2	TrxR1 insulin	TrxR1 inh-3	others
CC1CCN(C(=O)C(C)OC(=O)c2ccc(S(C)(=O)=O)c([N+](=O)[O-])c2)CC1 (centres undefined)	-14%	5%	?	11µM*	.	i	.	.	.	.	TRb-SRC2 inh=7.3µM*;AR SRC2 FP=i;PPARg-DRIP2 inh=i;VDR SRC2 FP=i;TRb-SRC2 FP Fluo=3.6µM*
CC1CCN(C(=O)COC(=O)c2ccc(S(C)(=O)=O)c([N+](=O)[O-])c2)CC1	.	.	.	.	.	20µM*	.	.	.	.
Cc1ccc(-n2c(N)c(C(=O)N3CCCCC3)sc2=S)cc1	?	-12%	1%	-15%	5%	.	.	.	.	.
O=C(Nc1cc(S(=O)(=O)N2CCOCC2)ccc1N1CCCC1)c1ccc(Cl)cc1	?	-14%	0%	-24%	3%	.	.	.	.	.	VDR inh confirm=13*;VDR FP=7.9µM*;VDR bla=-16%;VDR viability=?
Cc1ccc(-c2c(C)n3c4c(=O)n(C)c(=O)n(C)c4nc3n2CCCO)cc1	0%	3%	-23%	14%	8%	.	.	.	.	.
CCc1ccccc1NC(=O)CSc1ncc2c(n1)-c1ccccc1N(Cc1ccc(C)cc1)S2(=O)=O	1%	5%[57.1 µM]	1%	16%[57.1 µM]	3%	.	.	.	.	.
Cc1sc2ncn(CC(=O)Nc3cccc(C(F)(F)F)c3)c(=O)c2c1S(=O)(=O)N1CCN(C)CC1	-14%	-5%	0%	1%	0%	.	.	.	.	.
Cc1sc(NC(=O)c2ccccc2)c(C(=O)c2ccccc2)c1C	56µM*	-15%	-5%	-28%	-7%	.	.	.	.	.	VDR inh confirm=19*;VDR FP=8.9µM*;VDR bla=23%;VDR viability=20%
CCOC(=O)c1c(C)oc2c1c(C(c1cccnc1)N1CCOCC1)c(O)c1ccccc12 (centres undefined)	?	-13%	0%	11µM*	-1%	.	.	.	.	.	VDR inh confirm=16*;VDR FP=13µM*;VDR bla=?;VDR viability=?
COc1cc(C2CC(=O)N3CN(Cc4ccco4)CSC3=C2C#N)ccc1OCc1ccccc1 (centres undefined)	?	3%[57.1 µM]	1%	?	0%	.	.	.	.	.
Cc1cccc(C)c1NC(=O)c1nc(S(=O)(=O)Cc2ccccc2F)ncc1Cl	.	9%	-9%	4.5µM*	.	.	.	.	.	.	VDR inh confirm=?;VDR FP=4µM*;VDR bla=6.5µM*;VDR viability=?
Cn1c(=O)n(Cc2ccccc2)c(=O)c2c1nc1n2CCCN1Cc1ccccc1	6%	6%[57.1 µM]	1%	19%[57.1 µM]	7%	.	.	.	.	.
O=C(COC(=O)c1ccc(F)c([N+](=O)[O-])c1)NC1C2CC3CC(C2)CC1C3 (centres undefined)	.	.	.	.	.	?	.	.	.	.	TRb-SRC2 inh=8.7µM*;AR SRC2 FP=i;PPARg-DRIP2 inh=i;VDR SRC2 FP=i
COc1ccc(OC)c(NC(=O)CCN2CCCC(C)C2)c1 (centres undefined)	-14%	7%	1%	14%	0%	.	.	.	.	.
O=C(COC(=O)c1ccc(Cl)c([N+](=O)[O-])c1)NC1C2CC3CC(C2)CC1C3 (centres undefined)	.	.	.	.	.	i	.	.	.	.	TRb-SRC2 inh=i;AR SRC2 FP=i;PPARg-DRIP2 inh=i;VDR SRC2 FP=i
CC(=O)Nc1ccc2c(c1)CCCC2	-1%	-1%	-4%	13%	2%	.	.	.	.	.
O=C(COC(=O)c1cccc([N+](=O)[O-])c1Cl)NC1C2CC3CC(C2)CC1C3 (centres undefined)	.	.	.	.	.	i	.	.	.	.	TRb-SRC2 inh=44µM*;AR SRC2 FP=i;PPARg-DRIP2 inh=i;VDR SRC2 FP=i
COc1cc2c(NC3CCN(C)CC3)nc(N3CCCN(C)CC3)nc2cc1OCCN(C)C	.	106%	.	-34%	.	.	.	.	.	.
O=C1N/C(=C/c2ccc(N3CCOCC3)o2)C(=O)N1c1ccccc1	45µM*	-3%	?	7.1µM*	?	.	-13	2.1*	i	2.1µM*
